Laboratory results taken from PubChem BioAssay.
Results with a measured potency or affinity are listed apart. Active and inactive are the calls of the source. Unless noted, the rule behind the calls is not given here.

Biological target: Calcium-dependent protein kinase 1 (Plasmodium falciparum (isolate 3D7)) (UniProt P62344)
Assay: PfCDPK1 kinase inhibitors, biochemical, TCAMS library (AID 1159585; cut-off not given, nearly all actives have IC50 up to about 0.98 µM;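 note: inhibitors leave more ATP so luminescence rises with inhibition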)
Conditions: recombinant PfCDPK1, Kinase-Glo ATP depletion luminescence

Calcium-dependent protein kinase 1 (Plasmodium falciparum (isolate 3D7)), sequence (P62344 whole entry, looked up): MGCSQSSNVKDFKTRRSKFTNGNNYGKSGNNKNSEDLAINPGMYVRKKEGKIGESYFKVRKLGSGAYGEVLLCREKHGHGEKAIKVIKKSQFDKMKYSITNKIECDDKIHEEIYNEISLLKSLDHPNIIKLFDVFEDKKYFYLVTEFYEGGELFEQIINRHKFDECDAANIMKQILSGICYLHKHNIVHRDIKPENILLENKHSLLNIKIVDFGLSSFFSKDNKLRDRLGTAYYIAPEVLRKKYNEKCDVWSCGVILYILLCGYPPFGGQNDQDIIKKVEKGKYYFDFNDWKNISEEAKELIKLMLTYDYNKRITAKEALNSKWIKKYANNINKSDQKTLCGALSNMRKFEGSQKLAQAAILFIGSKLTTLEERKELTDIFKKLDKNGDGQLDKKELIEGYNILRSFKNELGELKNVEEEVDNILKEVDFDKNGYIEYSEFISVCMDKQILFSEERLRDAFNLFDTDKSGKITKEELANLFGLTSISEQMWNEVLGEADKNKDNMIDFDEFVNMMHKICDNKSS

outcome, inactive:
Cc1ccccc1C1CCN(C2CCC(NC(=O)c3ccc(-c4ccccn4)s3)CC2)CC1 (stereo not given)
COc1ccc2nccc([C@@H](O)CN3CCC(NC(=O)Cn4nc(-c5ccc(C(F)(F)F)cc5)ccc4=O)CC3)c2c1
CS(=O)(=O)c1ccc(OCCCN(Cc2ccccc2C(F)(F)F)c2ccc(C#N)c(C(F)(F)F)c2)cc1
Cc1cc(=O)c(C2CCC(c3ccc(Cl)cc3)CC2)c(C)[nH]1 (stereo not given)
COc1cc(-c2cnc(N)c(-c3nc4ccccc4[nH]3)c2)cc(OC)c1OC
CC1(C)N=C(N)N=C(N)N1OCCOc1ccc2ccccc2c1
O=C(Nc1ccc(OC2CCN(Cc3ccccc3)CC2)c(Cl)c1)c1cccs1
CC(=O)c1ccc(NC(=O)C2c3ccccc3C(=O)N(CC(C)C)C2c2cccs2)cc1 (stereo not given)
COc1ccc2ncc(F)c(CCN3CCC(NCc4cnc5c(c4)NC(=O)CS5)CC3)c2c1
O=C(Nc1nc(-c2ccccn2)cc2ccccc12)c1cccc(Cl)c1
CN1CCCN(Cc2cccc(-c3cccc(NC(=O)c4cccc(C#N)c4)c3)c2)CC1
OC1(Cc2ccccc2)CCN(Cc2cccc(-c3c[nH]c4nc(NC5CCCC5)ncc34)c2)CC1
N#Cc1ccc(NC(=O)N2CCCN(CCCCCNC(=O)/C=C/c3ccc(Cl)c(Cl)c3)CC2)cc1
Nc1ncc(-c2ccc(Cl)c(Cl)c2)c(N)n1
O=C(c1ccc(O)c(-c2cc(Cl)cc(Cl)c2)c1)N(CCO)CCO
CC(=O)Nc1cccc(CNCc2ccc(-c3cnc(N4CCCC(C)(C)C4)nc3)cc2)c1
Cc1ccc(/C=C/C(=O)NC2CCC(N3CCC(c4ccccc4C)CC3)CC2)cc1C (stereo not given)
COc1ccc(OCCCON2C(N)=NC(N)=NC2(C)C)cc1
O=C(NCc1cccc(Cl)c1)c1ccc(CNC2CCN(Cc3ccccc3)CC2)cc1
CN(C)CCOc1ccc(-c2cc(-c3ccc(Cl)c(O)c3)c(-c3ccncc3)[nH]2)cc1
Fc1ccc2nc(-c3ccc(-c4ccc(CN5CCCCC5)cc4)s3)[nH]c2c1
Cc1cc(N2CCC(NS(=O)(=O)c3cccc4cccnc34)CC2)nc(Nc2cccc(C#N)c2)n1
Cc1cc(NC(=O)c2cccs2)ccc1OC1CCN(Cc2ccccc2)C1 (stereo not given)
Oc1ccc2[nH]c(-c3ccc(F)cc3F)nc2c1CN1CCC(O)(c2ccccc2)CC1
COc1cccc(NC(=O)[C@H](C(C)C)n2c(=O)[nH]c3ccccc3c2=O)c1

Biological target: Plasmodium falciparum protein kinase 6 (PK6, PF3D7_1337100) (UniProt Q8IDW1)
Assay: PfPK6 kinase inhibitors, biochemical, TCAMS library (AID 1159586)
Conditions: recombinant PfPK6, Kinase-Glo ATP depletion luminescence

Plasmodium falciparum protein kinase 6 (PK6, PF3D7_1337100), sequence (Q8IDW1 1-305): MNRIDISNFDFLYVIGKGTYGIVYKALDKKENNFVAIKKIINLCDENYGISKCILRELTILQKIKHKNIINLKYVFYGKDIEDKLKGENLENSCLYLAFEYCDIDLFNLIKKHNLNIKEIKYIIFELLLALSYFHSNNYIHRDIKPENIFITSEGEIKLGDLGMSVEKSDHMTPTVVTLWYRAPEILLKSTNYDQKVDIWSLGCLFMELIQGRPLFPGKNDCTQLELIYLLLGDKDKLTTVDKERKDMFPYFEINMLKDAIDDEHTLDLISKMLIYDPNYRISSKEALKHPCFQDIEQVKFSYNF

outcome, inactive:
COc1ccccc1C1CCN(C2CCC(NC(=O)/C=C/c3cc(F)cc(C(F)(F)F)c3)CC2)CC1 (stereo not given)
Cc1ccc(Nc2nccc(NCC(O)c3cccc(F)c3)n2)cc1 (stereo not given)
Cc1cccc2[nH]c(-c3ccc(-c4cccc(CN5CCN(c6ccc(C#N)cn6)CC5)c4)s3)nc12
Cc1ccc(NC(=O)NC2CCN(CCCCCNC(=O)/C=C/c3ccc(Cl)c(Cl)c3)CC2)cc1
NC(=Nc1nc(-c2ccccn2)cc2ccccc12)c1cccc(Cl)c1
CCC1CN2CCc3c([nH]c4ccccc34)C2CC1CC1=NCCc2c1[nH]c1ccc(OC)cc21 (stereo not given)
Cn1c(N)c(C(=O)CSc2nnc(-c3cccs3)n2Cc2ccccc2)c(=O)n(C)c1=O
Cc1cc(NC(=O)c2coc3cc(F)c(N4C[C@@H](C)N(C)[C@@H](C)C4)cc23)cnc1-c1ccc(C#N)cc1
N#Cc1cccc(C(=O)Nc2ccc(-c3nc4ccccc4[nH]3)cc2)c1
Cc1ccc(C(=O)Cn2nc(-c3ccc(C)c(S(=O)(=O)N4CCCCC4)c3)ccc2=O)cc1
COc1ccc2c(NN=C(C)c3ccccn3)cc(C)nc2c1
CCCCCCCNCc1c(O)ccc2c(CNCCCCCCC)c(O)ccc12
CCOc1ccc(C(C)NC(=O)C2COc3ccccc3O2)cc1OCC (stereo not given)
Cc1nc(C)c(CC(=O)Nc2ccc(-c3cccc(-c4nc5ccc(C(F)(F)F)cc5[nH]4)c3)cc2)s1
O=S(=O)(Nc1cc2c(cc1OCCCN1CCCCC1)CCNCC2)c1ccc(-c2ccc(Cl)cc2)cc1
Cc1ccccc1C1CCN(C2CCC(NC(=O)c3ccc(-c4ccccn4)s3)CC2)CC1 (stereo not given)
COc1ccc2nccc([C@@H](O)CN3CCC(NC(=O)Cn4nc(-c5ccc(C(F)(F)F)cc5)ccc4=O)CC3)c2c1
CS(=O)(=O)c1ccc(OCCCN(Cc2ccccc2C(F)(F)F)c2ccc(C#N)c(C(F)(F)F)c2)cc1
Cc1cc(=O)c(C2CCC(c3ccc(Cl)cc3)CC2)c(C)[nH]1 (stereo not given)
COc1cc(-c2cnc(N)c(-c3nc4ccccc4[nH]3)c2)cc(OC)c1OC
CC1(C)N=C(N)N=C(N)N1OCCOc1ccc2ccccc2c1
O=C(Nc1ccc(OC2CCN(Cc3ccccc3)CC2)c(Cl)c1)c1cccs1
CC(=O)c1ccc(NC(=O)C2c3ccccc3C(=O)N(CC(C)C)C2c2cccs2)cc1 (stereo not given)
COc1ccc2ncc(F)c(CCN3CCC(NCc4cnc5c(c4)NC(=O)CS5)CC3)c2c1
O=C(Nc1nc(-c2ccccn2)cc2ccccc12)c1cccc(Cl)c1
CN1CCCN(Cc2cccc(-c3cccc(NC(=O)c4cccc(C#N)c4)c3)c2)CC1
OC1(Cc2ccccc2)CCN(Cc2cccc(-c3c[nH]c4nc(NC5CCCC5)ncc34)c2)CC1
N#Cc1ccc(NC(=O)N2CCCN(CCCCCNC(=O)/C=C/c3ccc(Cl)c(Cl)c3)CC2)cc1
Nc1ncc(-c2ccc(Cl)c(Cl)c2)c(N)n1
O=C(c1ccc(O)c(-c2cc(Cl)cc(Cl)c2)c1)N(CCO)CCO
CC(=O)Nc1cccc(CNCc2ccc(-c3cnc(N4CCCC(C)(C)C4)nc3)cc2)c1
Cc1ccc(/C=C/C(=O)NC2CCC(N3CCC(c4ccccc4C)CC3)CC2)cc1C (stereo not given)
COc1ccc(OCCCON2C(N)=NC(N)=NC2(C)C)cc1
O=C(NCc1cccc(Cl)c1)c1ccc(CNC2CCN(Cc3ccccc3)CC2)cc1
CN(C)CCOc1ccc(-c2cc(-c3ccc(Cl)c(O)c3)c(-c3ccncc3)[nH]2)cc1
Fc1ccc2nc(-c3ccc(-c4ccc(CN5CCCCC5)cc4)s3)[nH]c2c1
Cc1cc(N2CCC(NS(=O)(=O)c3cccc4cccnc34)CC2)nc(Nc2cccc(C#N)c2)n1
Cc1cc(NC(=O)c2cccs2)ccc1OC1CCN(Cc2ccccc2)C1 (stereo not given)
Oc1ccc2[nH]c(-c3ccc(F)cc3F)nc2c1CN1CCC(O)(c2ccccc2)CC1
COc1cccc(NC(=O)[C@H](C(C)C)n2c(=O)[nH]c3ccccc3c2=O)c1
